Each structure is given as a SMILES string. Results filed as inconclusive are left out. Calls of active or inactive are those of the source. Unless noted, calls follow the shape of the full dose curve.

A short description of assay [1]: Nuclear factor erythroid 2-related factor 2/antioxidant responsive element (Nrf2/ARE) small molecule agonists: qHTS cell viability counter screen in human keratinocytes (AID 1919968; active = well fitted curve in the direction sought with a large enough effect in the repeat runs; an effect the other way counts as inactive or inconclusive; also: nearly all actives have a fitted effect of over 55% in size). The method, boiled down: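 KeratinoSens HaCaT cells, 1,500/well, preincubated 5 h, then exposed to compounds in DMSO for 23 h at 37 C/5% CO2. Viability read as CellTiter-Fluor fluorescence after 1 h, in the same wells as the ARE-luciferase read.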

A short description of assay [2]: Nuclear factor erythroid 2-related factor 2/antioxidant responsive element (Nrf2/ARE) small molecule agonists: luciferase reporter gene qHTS assay in human keratinocytes (AID 1919969). Also: nearly all actives have a fitted effect of over 35% in size. Also: potency is read from the fitted curve at half-maximal effect. A general note: In a reporter assay the amount or activity of a reporter protein is the signal.
Assay [3] has as its target Gonadotropin-releasing hormone receptor (Homo sapiens) (UniProt P30968). Kind of assay: Human gonadotropin-releasing hormone receptor (GnRHR) small molecule agonists, calcium flux assay in GnRHR-HEK293 cells (AID 1920063). Also: nearly all actives have a fitted effect of over 35% in size. The method, boiled down:
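HEK293 cells stably expressing human GnRHR were dye-loaded for 1 h at 37 C. Compound was added in agonist mode and fluorescence (Ex/Em 480/540) recorded kinetically for 3 min. Fifteen concentrations, triplicates.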
(In general: Calcium assays in cells follow changes in intracellular calcium, usually with a dye or a luminescent sensor.)

In assay [4] the target is KiSS-1 receptor (Homo sapiens) (UniProt Q969F8). Kind of assay: Human kisspeptin (KISS1R) small molecule agonists, calcium flux assay in KISS1R-HEK293 cells (AID 1920064; active = well fitted curve in the direction sought with a large enough effect in the repeat runs; an effect the other way counts as inactive or inconclusive). The method, boiled down:
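HEK293 cells stably expressing human KISS1R were loaded with calcium dye for 1 h at 37 C, then given compound; fluorescence (Ex/Em 480/540) was read kinetically for 3 min. Fifteen concentrations, triplicate.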

Assay [5] can be described thus: G protein-coupled receptor (GPCR) small molecule agonists, calcium flux assay: HEK293 wild type cell line counter screen (AID 1920065). The method, boiled down:
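Wild-type HEK293 cells plated 18 h, loaded with calcium dye 1 h at 37 C, then compounds added in agonist mode (ATP as positive control). Kinetic fluorescence Ex/Em 480/540 recorded 3 min at 1 sec intervals; 15 concentrations, triplicate.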

Assay [6] can be described thus: p53 small molecule agonists, cell-based qHTS assay with human liver microsomes (AID 1963577).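 Also: p53 response element beta-lactamase reporter cells with liver microsomes plus NADPH.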 The method, boiled down: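 16 h, 37 C exposure of p53RE-bla cells to compounds with human liver microsomes and NADPH (0.5 mg/mL final each); detection via LiveBLAzer mixture, 2 h dark at room temperature.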
In general terms: In qHTS, concentration-response curves come from the screen itself.

Assay [7] in a line: p53 small molecule agonists, cell-based qHTS assay with rat liver microsomes (AID 1963578). The method, boiled down: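 With rat liver microsomes and NADPH present (0.5 mg/mL final each), p53RE-bla cells are treated with compound for 16 h at 37 C. LiveBLAzer detection mixture is then applied for 2 h at room temperature in the dark.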
The nature of assay [8]: p53 small molecule agonists, cell-based qHTS assay with human liver microsomes: qHTS cell viability counter screen (AID 1963579). Also: nearly all actives have a fitted effect of over 45% in size. The method, boiled down: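 In this multiplexed counter screen, the reporter plates were subsequently treated with CellTiter-Glo so that cell viability, reflected by luminescence, could be recorded for p53RE-bla cells dosed 16 h with compounds under microsomal activation (HLM and NADPH).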

A short description of assay [9]: p53 small molecule agonists, cell-based qHTS assay with rat liver microsomes: qHTS cell viability counter screen (AID 1963580). Also: nearly all actives have a fitted effect of over 45% in size. The method, boiled down: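 Intracellular ATP, by CellTiter-Glo luminescence, defines viability. HCT-116 p53RE-bla cells, 4,000 per well, were compound-treated in the presence of rat liver microsomes and NADPH for 16 h at 37 C.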
Assay [10] in a line: p53 small molecule agonists, cell-based qHTS assay: qHTS cell viability counter screen (AID 1963581). Also: nearly all actives have a fitted effect of over 45% in size. The method, boiled down:
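p53RE-bla HCT-116 cells, compounds added 5 h after plating and incubated 16 h at 37 C. Cytotoxicity measured in the same wells as intracellular ATP by CellTiter-Glo luminescence after 30 min at room temperature.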

The nature of assay [11]: p53 small molecule agonists, cell-based qHTS assay (AID 1963582; active = well fitted activation curve with a large enough effect in the signal ratio in the repeat runs, not every such curve was filed as active; the % refers to the signal ratio). The method, boiled down:
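p53RE-bla reporter cells, compounds added in DMSO after 5 h plating, incubated 16 h at 37 C. Beta-lactamase read via 2 h room-temperature LiveBLAzer B/G FRET substrate, fluorescence intensity.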

The target in assay [12] is 5-hydroxytryptamine receptor 2A (Homo sapiens) (UniProt P28223). Kind of assay: 5-hydroxytryptamine receptor 2A (HTR2A) small molecule antagonists, cell-based qHTS assay (AID 1963586). Also: nearly all actives have a fitted effect of over 45% in size. The method, boiled down:
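Antagonist-mode intracellular calcium assay: DOI (4 nM) added after 5 min compound pre-incubation at room temperature to dye-loaded HTR2A-CHO cells. Fluorescence followed for 3 min, sampled every second.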

Assay [13] has the same target. As to the kind of experiment: 5-hydroxytryptamine receptor 2A (HTR2A) small molecule agonists, cell-based qHTS assay (AID 1963587). Also: nearly all actives have a fitted effect of over 30% in size. The method, boiled down:
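Kinetic calcium-flux fluorescence (2 min, 1 sec intervals) after compound addition in agonist mode. HTR2A-CHO cells were cultured 18 h, then dye-loaded 1 h at 37 C.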

The target in assay [14] is Muscarinic acetylcholine receptor M1 (Homo sapiens) (UniProt P11229). As to the kind of experiment: Cholinergic receptor muscarinic 1 (CHRM1) small molecule antagonists, cell-based qHTS assay (AID 1963588). Also: nearly all actives have a fitted effect of over 40% in size. Also: potency is read from the fitted curve at half-maximal effect. The method, boiled down:
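CHRM1-CHO calcium-flux assay, antagonist mode. Cells were seeded 18 h, dye-loaded 1 h at 37 C and given compound for 5 min at RT, then acetylcholine was added at 50nM. FDSS fluorescence was read 3 min; 15 concentrations, three runs.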

Assay [15] has the same target. Kind of assay: Cholinergic receptor muscarinic 1 (CHRM1) small molecule agonists, cell-based qHTS assay (AID 1963589). Also: nearly all actives have a fitted effect of over 35% in size. The method, boiled down: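 CHO cells stably expressing human CHRM1 were loaded with calcium dye for 1 h at 37 C, then compound was added in agonist mode. Intracellular calcium fluorescence was followed kinetically at 1 s intervals. Fifteen concentrations were tested in three independent runs.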

In assay [16] the target is Beta-2 adrenergic receptor (Homo sapiens) (UniProt P07550). Kind of assay: Adrenergic beta2 receptor (ADRB2) small molecule antagonists, cell-based qHTS assay (AID 1963592). Also: series mostly up to about 92 µM; nearly all actives have a fitted effect of over 50% in size. The method, boiled down:
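Cells (CHO, stable ADRB2 overexpression) incubated 18-20hr at 37C; compounds added from DMSO; agonist mix (1nM isoproterenol, 100uM IBMX, 25uM Ro-20-1724) added; 0.5hr RT; d2-cAMP and anti-cAMP-cryptate added; 1hr RT; 665/615 nm read.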

Assay [17] concerns the target D(2) dopamine receptor (Homo sapiens) (UniProt P14416). As to the kind of experiment: Dopamine D2 receptor (DRD2) small molecule agonists, cell-based qHTS assay (AID 1963594). Also: nearly all actives have a fitted effect of over 35% in size. The method, boiled down:
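cAMP accumulation in DRD2-HEK293 cells measured by HTRF after 1 h detection; compounds added 10 min before NKH477 (200nM […]) forskolin-analogue stimulation, 30 min at room temperature, with Ro20-1724 present at 0.1 mM final.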

Assay [18] has the same target. Kind of assay: Dopamine D2 receptor (DRD2) small molecule antagonists, cell-based qHTS assay (AID 1963595; active = well fitted inhibition curve with a large enough effect in the signal ratio in the repeat runs, with a control signal flat; the % refers to the signal ratio). The method, boiled down:
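Antagonism was scored as restored cAMP in HEK293-DRD2 cells. These cells were stimulated with 200 nM NKH477 and 12 nM quinpirole for 30 min at room temperature, in the presence of 0.1 mM Ro20-1724.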

Assay [19] in a line: cAMP Responsive Elements (CRE) small molecule antagonists, cell-based qHTS assay (AID 1963591; active = well fitted inhibition curve with a large enough effect in the signal ratio in the repeat runs, not every such curve was filed as active; the % refers to the signal ratio). The method, boiled down:
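CRE-bla HEK293T cells plated 18 h, then given compound plus NKH477 at 0.25 uM final for 3 h at 37C. Beta-lactamase reporter read with LiveBLAzer B/G FRET substrate after 2 h at room temperature.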

5-hydroxytryptamine receptor 2A (Homo sapiens), sequence (P28223 whole entry, looked up): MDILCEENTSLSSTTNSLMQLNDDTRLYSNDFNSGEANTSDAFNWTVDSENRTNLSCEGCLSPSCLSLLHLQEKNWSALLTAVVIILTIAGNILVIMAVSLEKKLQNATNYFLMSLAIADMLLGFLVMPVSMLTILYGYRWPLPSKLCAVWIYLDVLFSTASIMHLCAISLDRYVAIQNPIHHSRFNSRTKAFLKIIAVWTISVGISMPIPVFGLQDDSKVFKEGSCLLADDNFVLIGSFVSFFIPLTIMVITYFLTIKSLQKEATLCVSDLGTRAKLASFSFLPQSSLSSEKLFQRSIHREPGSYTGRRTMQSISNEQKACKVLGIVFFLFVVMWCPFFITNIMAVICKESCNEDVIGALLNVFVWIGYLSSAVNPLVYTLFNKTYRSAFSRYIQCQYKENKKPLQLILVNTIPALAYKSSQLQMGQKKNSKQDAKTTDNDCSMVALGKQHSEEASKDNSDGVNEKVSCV
KiSS-1 receptor (Homo sapiens), sequence (Q969F8 whole entry, looked up): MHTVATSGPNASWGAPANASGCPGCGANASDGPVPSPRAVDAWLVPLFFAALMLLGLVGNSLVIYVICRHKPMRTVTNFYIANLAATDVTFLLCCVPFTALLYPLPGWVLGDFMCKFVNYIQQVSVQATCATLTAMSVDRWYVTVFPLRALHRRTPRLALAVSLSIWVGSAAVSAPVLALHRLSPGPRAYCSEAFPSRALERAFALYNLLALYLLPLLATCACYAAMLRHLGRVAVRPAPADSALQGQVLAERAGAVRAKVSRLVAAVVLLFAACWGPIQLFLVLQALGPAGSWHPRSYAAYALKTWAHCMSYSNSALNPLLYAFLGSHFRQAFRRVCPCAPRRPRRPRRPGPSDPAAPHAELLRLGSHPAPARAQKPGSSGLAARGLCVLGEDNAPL
Beta-2 adrenergic receptor (Homo sapiens), sequence (P07550 whole entry, looked up): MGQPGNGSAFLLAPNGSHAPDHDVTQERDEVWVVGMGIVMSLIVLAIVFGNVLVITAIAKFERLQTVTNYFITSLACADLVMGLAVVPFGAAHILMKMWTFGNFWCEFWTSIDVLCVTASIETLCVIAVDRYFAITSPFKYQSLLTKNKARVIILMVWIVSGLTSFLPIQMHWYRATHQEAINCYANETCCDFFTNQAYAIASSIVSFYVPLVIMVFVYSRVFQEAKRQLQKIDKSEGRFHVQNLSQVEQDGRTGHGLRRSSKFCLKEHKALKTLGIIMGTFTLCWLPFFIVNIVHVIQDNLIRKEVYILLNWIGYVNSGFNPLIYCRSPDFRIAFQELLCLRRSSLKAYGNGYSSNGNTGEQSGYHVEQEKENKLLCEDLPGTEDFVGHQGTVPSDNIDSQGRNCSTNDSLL
Muscarinic acetylcholine receptor M1 (Homo sapiens), sequence (P11229 whole entry, looked up): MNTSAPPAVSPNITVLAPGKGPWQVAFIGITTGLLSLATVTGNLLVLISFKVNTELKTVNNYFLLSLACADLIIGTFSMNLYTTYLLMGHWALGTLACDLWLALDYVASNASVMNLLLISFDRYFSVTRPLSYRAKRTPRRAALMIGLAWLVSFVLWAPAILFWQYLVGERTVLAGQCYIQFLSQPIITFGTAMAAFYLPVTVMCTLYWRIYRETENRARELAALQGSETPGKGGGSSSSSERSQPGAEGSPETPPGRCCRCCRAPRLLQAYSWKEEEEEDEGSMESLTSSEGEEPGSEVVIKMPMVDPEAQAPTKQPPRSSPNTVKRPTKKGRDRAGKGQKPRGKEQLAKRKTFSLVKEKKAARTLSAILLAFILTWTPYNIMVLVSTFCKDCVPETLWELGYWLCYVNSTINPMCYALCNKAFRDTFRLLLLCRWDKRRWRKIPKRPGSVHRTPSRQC
Gonadotropin-releasing hormone receptor (Homo sapiens), sequence (P30968 whole entry, looked up): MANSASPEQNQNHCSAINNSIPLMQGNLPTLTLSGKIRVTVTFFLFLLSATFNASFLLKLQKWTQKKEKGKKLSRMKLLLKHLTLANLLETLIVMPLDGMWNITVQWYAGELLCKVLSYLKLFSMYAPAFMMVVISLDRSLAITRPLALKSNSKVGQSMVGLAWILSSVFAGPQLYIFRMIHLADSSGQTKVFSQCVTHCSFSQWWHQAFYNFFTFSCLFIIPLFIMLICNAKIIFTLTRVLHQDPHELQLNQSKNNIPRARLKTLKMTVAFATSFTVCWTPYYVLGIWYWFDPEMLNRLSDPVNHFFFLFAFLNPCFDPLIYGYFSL
D(2) dopamine receptor (Homo sapiens), sequence (P14416 whole entry, looked up): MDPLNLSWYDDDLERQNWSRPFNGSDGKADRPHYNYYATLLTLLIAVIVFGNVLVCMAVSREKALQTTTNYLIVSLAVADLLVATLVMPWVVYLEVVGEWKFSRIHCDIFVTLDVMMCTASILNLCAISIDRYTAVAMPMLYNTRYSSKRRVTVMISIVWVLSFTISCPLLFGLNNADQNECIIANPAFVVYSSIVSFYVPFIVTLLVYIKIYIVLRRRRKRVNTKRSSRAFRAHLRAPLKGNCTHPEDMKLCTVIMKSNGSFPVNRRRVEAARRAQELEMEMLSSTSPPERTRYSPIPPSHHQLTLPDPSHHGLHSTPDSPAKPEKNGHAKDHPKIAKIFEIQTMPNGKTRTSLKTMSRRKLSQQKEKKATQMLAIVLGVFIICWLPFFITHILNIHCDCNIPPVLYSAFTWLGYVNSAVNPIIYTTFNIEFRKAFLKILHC

For the molecule `CCOc1cc(OCC)c(C(=O)CCC(=O)O)cc1OCC`, the Potency result in [1], in assay [2], in [3], in assay [6], in assay [7] and in assay [8] was “inactive” in each case. Besides, the Potency entry in [9], in [10], in assay [11], in [12], in assay [13] and in [14] was “inactive” in each case. For the same molecule, the Potency result in assay [15], in [16], in assay [17] and in [18] was “inactive” in each case. Further, the outcome in [4] and in assay [5] was inactive.
Consider `CCCCC(=O)O[C@]1(C(=O)CO)CC[C@H]2[C@@H]3CCC4=CC(=O)CC[C@]4(C)[C@H]3[C@@H](O)C[C@@]21C`, for which the Potency result in assay [1], in assay [2], in assay [3], in assay [6], in assay [7] and in [8] was “inactive” in each case. In addition, the Potency result in [9], in [10], in assay [11], in [12], in assay [13] and in assay [14] was “inactive” each time. Besides, the Potency entry in assay [15], in assay [16] and in [18] was “inactive” throughout. Also, the outcome in assay [4] and in [5] was inactive.
With `CCOc1cc([N+](=O)[O-])c(OCC)cc1N1CCOCC1`, the Potency result in assay [1], in assay [2], in assay [3], in assay [6], in assay [7] and in assay [8] was “inactive” each time. The Potency entry in assay [9], in assay [10], in assay [11], in [12], in [13] and in [14] was “inactive” throughout. Also, the Potency entry in assay [15], in assay [16] and in [17] was “inactive” each time. For the same molecule, the outcome in [4] and in [5] was inactive.
`CC1=C2[C@@H]([C@H](C)CC[C@H]2/C=C(\C)C(=O)O)[C@H](O)C1`: the Potency result in [1], in [2], in [3], in [6], in assay [7] and in assay [8] was “inactive” throughout. For the same molecule, the Potency entry in assay [9], in [10], in assay [11], in assay [12], in assay [13] and in assay [15] was “inactive” each time. Moreover, the Potency entry in assay [19], in [16], in assay [17] and in assay [18] was “inactive” throughout. Besides, the result in assay [4] and in assay [5] was inactive. For the same molecule, the Potency in [14] was 0.0026 µM (active).
`CCCCC1CCCCC(=O)O1` (stereo unspecified): the Potency result in assay [1], in [2], in assay [3], in [6], in [7] and in [8] was “inactive” in each case. For the same molecule, the Potency result in [9], in [10], in assay [11], in assay [12], in assay [13] and in [14] was “inactive” in each case. Also, the Potency result in [15], in [19], in [17] and in [18] was “inactive” each time. Also, the outcome in assay [4] and in [5] was inactive.
`CC(C(=O)O)c1ccc(/C=C2\CCCCC2=O)cc1` (stereo unspecified): the Potency result in assay [1], in assay [3], in [6], in [7], in assay [8] and in assay [9] was “inactive” throughout. In addition, the Potency result in assay [10], in assay [11], in assay [12], in assay [13], in assay [14] and in assay [15] was “inactive” each time. Also, the Potency result in assay [16], in assay [17] and in assay [18] was “inactive” each time. Further, the Potency in assay [2] is 23.7 µM (active). Further, the outcome in [4] and in [5] was inactive.
Take `CC(C)CCCC(=O)O`: the Potency entry in [1], in assay [2], in assay [3], in [6], in assay [7] and in assay [8] was “inactive” in each case. For the same molecule, the Potency result in assay [9], in [10], in assay [11], in assay [12], in assay [13] and in [14] was “inactive” each time. The Potency result in [15], in [19], in assay [16], in assay [17] and in assay [18] was “inactive” throughout. Besides, the result in assay [4] and in [5] was inactive.

These data come from PubChem BioAssay (Tox21).
